Experimental data as given in the supplement of paper PMC13380429.

Columns and labels:
[1] = tested on: Vero E6 infected with SARS-CoV-2; experiment: morphology score (similarity to uninfected cells); higher = more like uninfected cells; settings: 24 h
[2] = tested on: Vero E6 infected with SARS-CoV-2; experiment: SARS-CoV-2 infection rate relative to infected DMSO; higher = more infection, active = 60 or less; settings: 24 h

SMILES: C[C@]12CCC(=O)C=C1CC[C@@H]1[C@@H]2C(=O)C[C@]2(C)C(=O)CC[C@@H]12 [adrenosterone] (10 µM)
- morphology score [1]: -0.109
- SARS-CoV-2 infection rate [2]: 97.5% (inactive)

SMILES: CCCCNc1cc(C(=O)O)cc(S(N)(=O)=O)c1Oc1ccccc1 [bumetanide] (10 µM)
- morphology score [1]: 0.0462
- SARS-CoV-2 infection rate [2]: 102% (inactive)

SMILES: COc1ncc2cc(C(=O)Nc3cc(C(=O)NCc4cccc(Cl)c4)ccc3Cl)c(=O)[nH]c2n1 (10 µM)
- morphology score [1]: -0.0693
- SARS-CoV-2 infection rate [2]: 110% (inactive)

SMILES: CCC(=O)NC[C@@H]1C[C@H]1c1cccc2c1CCO2 [tasimelteon] (10 µM)
- morphology score [1]: 0.169
- SARS-CoV-2 infection rate [2]: 98.5% (inactive)
